Holding throughout (test): NCI-60 one-dose screen, 48 h (100 = growth as untreated, 0 = no growth, -100 = all killed)
Conditions in all cases: 10 µM unless noted

Experiment [1] deals with NCI-H23 lung.
The test system of experiment [2] is NCI-H226 lung.
Experiment [3] concerns NCI-H322M lung.
The subject of experiment [4] is HOP-62 NSCLC.
In experiment [5] the test system is NCI-H460 lung.
The test system of experiment [6] is HOP-92 NSCLC.
Experiment [7] has as its system NCI-H522 lung.
Experiment [8] deals with A549/ATCC NSCLC.
Experiment [9] relates to 786-0 renal.
Experiment [10] has as its system COLO 205 colon.
The subject of experiment [11] is DU-145 prostate.
For experiment [12], the system named is K-562 leukemia.
Experiment [13] relates to MALME-3M melanoma.
Experiment [14] concerns MDA-MB-231 breast.
Experiment [15] has as its system RXF 393 renal.
Experiment [16] concerns SF-268 CNS.
Experiment [17] has as its system SF-295 CNS.
Experiment [18] relates to SF-539 CNS.
In experiment [19] the test system is UACC-257 melanoma.
In experiment [20] the test system is M14 melanoma.

Each structure is given as a SMILES string. This is part of a sample that, as a whole, favours compounds with a hit. Of some 83,000 tested, about 20% had one in any assay.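 Percent growth is the endpoint: 0 to 100 indicates growth inhibition (40 means 60% inhibition), 0 means no net growth, and negative values indicate cell death.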 Unmarked numbers belong to inactive results. Active and inactive are the calls of the source. The calls were made as follows: active = growth percent below 10; inactive = the rest.

Turning to `COc1ccc2oc(=O)cc(-c3nc4ccc(N)cc4[nH]3)c2c1`, the growth in [1] was 84%; in experiment [2], 72%; in [3], 86.2%; in [4] it was 70.8%; in experiment [5], 102%; in experiment [6] it was 80.2%. For the same compound, the growth in [7] was 64.1%; in experiment [8], 90%; in experiment [9], 96.8%; in experiment [10] it was 84.9%; in experiment [11], 97.5%; in experiment [12], 119%. Also, the growth in [13] was 121%; in experiment [14] it was 74.2%; in experiment [15] it was 95.1%; in experiment [16], 87.5%; in experiment [17] it was 90.2%; in experiment [18], 82.3%. Besides, the figures for the growth in experiment [19] and in experiment [20] were 132% and 114%, respectively.
For `S=c1ssnc1-c1cc2ccccc2o1`, the growth in experiment [1] is 84.3%; in experiment [2] it was 92.9%; in [3] it was 91.8%; in experiment [4], 86.7%; in [5] it was 70%; in [6], 4.61% (active). The growth in experiment [7] was 79.2%; in experiment [8], 88.2%; in experiment [9] it was 24.1%; in experiment [10] it was 83.6%; in [11], 97.5%; in [12], 55.7%. For the same compound, the growth in experiment [13] is 79.8%; in experiment [14], 91.2%; in [15], 85.6%; in experiment [16], 78.8%; in experiment [17], 75.1%; in experiment [18], 102%. Further, the growth is 94.5% in [19] and 52.4% in [20].
As for `C#C[C@@]1(O)[C@@H](CO)O[C@@H](n2cc(F)c3c(N)ncnc32)[C@@H]1O`, the growth in experiment [1] is -30.5% (active); in [2], -62.3% (active); in experiment [3], -2.54% (active); in experiment [4], 17.5%; in experiment [5] it was 0.623% (active); in experiment [6], -15% (active). Besides, the growth in [7] was -1.45% (active); in [8], -37.9% (active); in experiment [9], -29.5% (active); in experiment [10], -43.4% (active); in experiment [11], 2.84% (active); in experiment [12], 9.21% (active). The growth in [13] was -30.2% (active); in experiment [14] it was -14.8% (active); in experiment [15] it was -36.8% (active); in experiment [16], 15.9%; in experiment [17], -23% (active); in experiment [18] it was 0.929% (active). The growth in [19] was 2.98% (active); in [20], -42% (active).
Take `O=C(Nc1cc(Nc2ncccc2-c2ncnc3nc[nH]c23)ccc1F)c1cc(C(F)(F)F)cc(C(F)(F)F)c1`: the growth was -3.98% (active) in experiment [1]; 16.8% in [2]; 46.7% in experiment [3]; -14.4% (active) in experiment [4]; -30.4% (active) in experiment [5]; -31.3% (active) in [6]. Further, the growth in [7] is 11.7%; in experiment [8], 0.774% (active); in experiment [9], -3.09% (active); in experiment [10], -60.2% (active); in experiment [11], 20.9%; in experiment [12] it was -13.7% (active). Also, the growth is -58.4% (active) in [13]; -51.3% (active) in [14]; -63.4% (active) in experiment [15]; 21.8% in [16]; -52.8% (active) in experiment [17]; -56% (active) in [18]. The growth is -0.588% (active) in [19] and -41.7% (active) in experiment [20].
For `N#Cc1c(-c2ccc(F)cc2)c(C#N)c2c(C#N)c(N)nn2c1N`, the growth is 96.9% in [1]; 82.2% in experiment [2]; 97.5% in experiment [3]; 81% in experiment [4]; 98.7% in experiment [5]; 76.9% in experiment [6]. Further, the growth in experiment [7] is 85.7%; in [8], 92%; in experiment [9], 94.2%; in experiment [10], 98.4%; in experiment [11] it was 89.8%; in experiment [12], 106%. In addition, the growth in [13] was 110%; in experiment [14] it was 102%; in experiment [15] it was 84.4%; in experiment [16], 93.3%; in [17], 101%; in experiment [18], 90.8%. Also, the growth is 110% in experiment [19] and 105% in [20].
Regarding `CC(C)(C#N)c1cc(F)cc(C(=O)Nc2cc(Nc3ncccc3-c3ncnc4nc[nH]c34)ccc2F)c1`, the growth is 16.8% in [1]; 41.3% in experiment [2]; 53.3% in experiment [3]; 44.9% in experiment [4]; 30.5% in experiment [5]; -0.389% (active) in experiment [6]. Moreover, the growth in experiment [7] was 7.73% (active); in experiment [8], 42.1%; in experiment [9], 63%; in experiment [10] it was 6.56% (active); in [11], 56.1%; in experiment [12], 5.97% (active). Besides, the growth was -28.4% (active) in experiment [13]; 22.4% in [14]; 34.1% in experiment [15]; 60.6% in [16]; 46.1% in experiment [17]; 20.8% in experiment [18]. Moreover, the growth in [19] was 23.7%; in experiment [20] it was 5.28% (active).
As for `C=C1C(=O)O[C@H]2[C@H]1CCC(/C=N/c1ncc(Br)cc1N)=C\CC[C@@]1(C)O[C@@H]21`, the growth in experiment [1] is 49.2%; in experiment [2] it was 51.9%; in experiment [3], 85.3%; in experiment [4] it was 67.3%; in experiment [5], 58.3%; in experiment [6], -15.2% (active). For the same compound, the growth in experiment [7] is -51.7% (active); in experiment [8], 57.4%; in experiment [9] it was -13.9% (active); in experiment [10], -60% (active); in [11], 15.5%; in experiment [12], 2.64% (active). In addition, the growth in experiment [13] is -9.18% (active); in [14], -15.5% (active); in [15], -79.3% (active); in [16] it was 52.5%; in [17], 70.3%; in experiment [18], 25.8%. The growth in experiment [19] was 22%; in experiment [20], -12.4% (active).
On to `COc1ccc(-c2cc(-c3nnc(SCC(=O)Nc4ccc(C(C)=O)cc4)o3)c3ccccc3n2)cc1`, for which the growth in experiment [1] was 0.0219% (active); in [2] it was 17.1%; in [3], 79.9%; in experiment [4] it was -33.9% (active); in experiment [5], -54.4% (active); in experiment [6], -10.1% (active). The growth was -28.7% (active) in experiment [7]; 22.3% in experiment [8]; -72.3% (active) in experiment [9]; 21.7% in [10]; 6.34% (active) in [11]; 35.2% in [12]. The growth is -52.7% (active) in [13]; -23.9% (active) in [14]; -4.69% (active) in experiment [15]; 33.8% in experiment [16]; 42.5% in experiment [17]; 12.3% in experiment [18]. The growth was 68.3% in experiment [19] and 5.23% (active) in experiment [20].

The values are drawn from PubChem BioAssay (NCI).
